Assay [1] is described as follows: qHTS assay to identify aromatase inhibitors - cell viability counter screen (AID 743084).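 Also: cells stimulated with testosterone during compound exposure; nearly all actives have a fitted effect of over 55% in size.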 Also: potency is read from the fitted curve at half-maximal effect. On the technique in general: qHTS replaces the single test concentration by a dilution series.
Assay [2] concerns the target Aryl hydrocarbon receptor (Homo sapiens) (UniProt P35869). Put plainly: qHTS assay to identify small molecule that activate the aryl hydrocarbon receptor (AhR) signaling pathway (AID 743085). Also: nearly all actives have a fitted effect of over 15% in size. Also: potency is read from the fitted curve at half-maximal effect.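 As to activation: HG2L7.5c1 human HepG2 liver cells with stably integrated DRE-driven firefly reporter; series mostly up to about 70 µM.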 Summed up:
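HepG2 cells (HG2L7.5c1) stably carrying a firefly luciferase reporter driven by 20 dioxin responsive elements were exposed to compound for 24 h at 37C after a 5 h settling period; luminescence rise (ONE-Glo) indicated activation.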

A short description of assay [3]: qHTS assay to identify small molecule that activate the aryl hydrocarbon receptor (AhR) signaling pathway - cell viability counter screen (AID 743086). Also: nearly all actives have a fitted effect of over 45% in size. Also: potency is read from the fitted curve at half-maximal effect. Summed up: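 Cytotoxicity counter screen: CellTiter-Fluor signal (30 min, 37 C) in 4000 HepG2 cells/well carrying the DRE-luciferase reporter, following 24 h compound exposure at 37 C.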
Assay [4] deals with Peroxisome proliferator-activated receptor gamma (Homo sapiens) (UniProt P37231). Nature of the assay: qHTS assay to identify small molecule agonists of the peroxisome proliferator-activated receptor gamma (PPARg) signaling pathway (AID 743094; active = well fitted activation curve with a large enough effect in the signal ratio in the repeat runs, not every such curve was filed as active; the % refers to the signal ratio; also: potency is read from the fitted curve at half-maximal effect). The procedure, abridged: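 Cells from the PPARg UAS-bla HEK293H line are plated and incubated 5 h at 37C. Compounds in DMSO are pinned in and left 17 h at 37C. LiveBLAzer B/G substrate is then added for 1 h at room temperature before fluorescence is measured.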

Assay [5] has the same target. Nature of the assay: qHTS assay to identify small molecule antagonists of the peroxisome proliferator-activated receptor gamma (PPARg) signaling pathway (AID 743191; calls by dose curve; also: series mostly up to about 63 µM; nearly all actives have a fitted effect of over 30% in size). Summed up:
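Beta-lactamase reporter under UAS control in HEK293H PPARg-bla cells; compound treatment 17 h at 37C. Read-out: fluorescence intensity after 1 h room-temperature incubation with LiveBLAzer B/G FRET substrate.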

A short description of assay [6]: qHTS assay to identify small molecule antagonists of the peroxisome proliferator-activated receptor gamma (PPARg) signaling pathway - cell viability counter screen (AID 743194). Also: nearly all actives have a fitted effect of over 55% in size. Summed up:
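Viability was measured as CellTiter-Glo luminescence in GeneBLAzer PPARg UAS-bla HEK293H cells. These cells had been exposed 17 h at 37 C to compounds together with rosiglitazone at 50 nM final, with the beta-lactamase readout taken in the same wells.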

The nature of assay [7]: qHTS assay for small molecule agonists of the antioxidant response element (ARE) signaling pathway (AID 743202; active = well fitted activation curve with a large enough effect in the signal ratio in the repeat runs, not every such curve was filed as active; the % refers to the signal ratio; also: potency is read from the fitted curve at half-maximal effect). Summed up:
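After 16 hours of compound treatment at 37 C, HepG2 cells with a stably integrated ARE-driven beta-lactamase reporter were loaded 2 hours at room temperature with LiveBLAzer B/G FRET substrate and fluorescence intensity measured.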

Assay [8] in a line: qHTS assay for small molecule agonists of the antioxidant response element (ARE) signaling pathway - cell viability counter screen (AID 743203; calls by dose curve; also: nearly all actives have a fitted effect of over 55% in size; also: potency is read from the fitted curve at half-maximal effect). The procedure, abridged: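 Cytotoxicity was tested in parallel with the ARE reporter screen. ARE-bla HepG2 cells were exposed to compounds for 16 hrs, and viability was taken from CellTiter-Glo luminescence.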
A short description of assay [9]: qHTS assay for small molecule activators of the heat shock response signaling pathway - cell viability counter screen (AID 743209). Also: nearly all actives have a fitted effect of over 50% in size. Summed up: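 Cytotoxicity counter screen run in parallel with the HSE beta-lactamase reporter, using the same wells. HeLa HSE-bla cells received compound for 5 h at 37 C; ATP-based CellTiter-Glo luminescence was measured after 30 min at room temperature.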

The nature of assay [10]: qHTS assay for small molecule activators of the heat shock response signaling pathway (AID 743210; active = well fitted activation curve with a large enough effect in the signal ratio in the repeat runs, with a control signal flat, not every such curve was filed as active; the % refers to the signal ratio; also: series mostly up to about 63 µM). Summed up:
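Compound exposure lasted 5 h at 37 C in HeLa cells carrying a heat-shock-element-driven beta-lactamase reporter. Read-out: fluorescence intensity after 2.5 h room-temperature loading with LiveBLAzer B/G FRET substrate.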

Values joined by “and” are separate entries in the source; they are usually repeats but may differ in a detail not shown here. Equal entries are not always repeated. Records with an inconclusive call do not appear. The source holds several records for some structures; these can differ, active in one and inactive in another. Active and inactive are the calls of the source. Unless noted, calls follow the shape of the dose curve; as a rule, active = well fitted curve in the direction sought with a large enough effect in the repeat runs; inconclusive = weak or mixed curves; inactive = no such curve, though single readings can be large; an effect the other way counts as inactive or inconclusive.

Chain of Aryl hydrocarbon receptor (Homo sapiens) (P35869 whole entry, looked up): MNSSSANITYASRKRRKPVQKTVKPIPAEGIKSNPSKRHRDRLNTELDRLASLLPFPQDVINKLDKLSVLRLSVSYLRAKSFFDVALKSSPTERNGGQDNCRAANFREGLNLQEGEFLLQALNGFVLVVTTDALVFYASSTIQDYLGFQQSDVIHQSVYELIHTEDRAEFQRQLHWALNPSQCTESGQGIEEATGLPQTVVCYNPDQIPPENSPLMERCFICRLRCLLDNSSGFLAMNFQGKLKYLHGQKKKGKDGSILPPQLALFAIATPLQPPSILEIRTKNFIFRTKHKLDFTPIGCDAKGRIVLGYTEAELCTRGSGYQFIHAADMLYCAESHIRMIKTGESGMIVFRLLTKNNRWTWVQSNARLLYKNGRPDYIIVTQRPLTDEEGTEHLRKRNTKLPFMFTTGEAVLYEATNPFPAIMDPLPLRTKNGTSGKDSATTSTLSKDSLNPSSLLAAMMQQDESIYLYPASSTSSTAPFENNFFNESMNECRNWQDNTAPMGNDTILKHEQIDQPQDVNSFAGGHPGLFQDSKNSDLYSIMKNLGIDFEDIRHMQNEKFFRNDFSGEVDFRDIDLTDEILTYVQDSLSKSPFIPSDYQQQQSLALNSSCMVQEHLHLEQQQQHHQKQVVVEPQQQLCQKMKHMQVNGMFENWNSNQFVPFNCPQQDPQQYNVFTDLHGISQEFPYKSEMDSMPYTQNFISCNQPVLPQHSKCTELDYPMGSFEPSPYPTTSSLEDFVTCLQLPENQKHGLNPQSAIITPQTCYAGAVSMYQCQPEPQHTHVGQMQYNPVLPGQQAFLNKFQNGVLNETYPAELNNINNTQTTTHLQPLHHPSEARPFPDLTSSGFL
Chain of Peroxisome proliferator-activated receptor gamma (Homo sapiens) (P37231 whole entry, looked up): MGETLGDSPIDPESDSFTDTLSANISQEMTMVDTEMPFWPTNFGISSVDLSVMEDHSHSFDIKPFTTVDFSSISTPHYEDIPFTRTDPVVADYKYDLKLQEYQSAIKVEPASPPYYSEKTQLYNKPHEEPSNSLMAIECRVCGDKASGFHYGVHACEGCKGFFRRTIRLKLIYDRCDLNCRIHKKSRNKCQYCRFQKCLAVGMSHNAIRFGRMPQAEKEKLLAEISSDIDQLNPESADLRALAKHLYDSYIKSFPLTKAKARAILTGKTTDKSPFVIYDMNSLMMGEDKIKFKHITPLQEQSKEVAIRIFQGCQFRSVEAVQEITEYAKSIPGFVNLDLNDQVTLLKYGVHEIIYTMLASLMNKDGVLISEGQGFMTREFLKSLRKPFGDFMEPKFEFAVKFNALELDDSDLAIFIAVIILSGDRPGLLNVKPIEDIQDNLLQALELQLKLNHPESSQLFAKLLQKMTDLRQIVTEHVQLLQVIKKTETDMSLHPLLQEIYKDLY

Take `Nc1cc(S(=O)(=O)O)cc2cc(S(=O)(=O)O)cc(O)c12`: the Potency entry in assay [1], in assay [2], in assay [3], in [4], in assay [5] and in assay [6] was “inactive” throughout. Also, the Potency entry in [7], in assay [8] and in [9] was “inactive” in each case.
On to `C1COC(NC(C2CC2)C2CC2)=N1`, for which the Potency entry in assay [1], in assay [2], in assay [3], in assay [4], in assay [5] and in assay [6] was “inactive” each time. Moreover, the Potency result in assay [7], in assay [8], in assay [9] and in [10] was “inactive” each time.
For `C=CS(=O)(=O)O`, the Potency result in assay [1], in assay [2], in assay [3], in assay [4], in [5] and in [6] was “inactive” each time. Also, the Potency result in assay [7], in assay [8], in assay [9] and in [10] was “inactive” throughout.
Regarding `CCc1ccc(C(c2ccc(CC)cc2)C(Cl)Cl)cc1`, the Potency entry in assay [1], in [2], in [3], in assay [4], in assay [5] and in assay [6] was “inactive” throughout. Moreover, the Potency result in assay [7], in assay [8], in assay [9] and in assay [10] was “inactive” throughout.
As for `CCC(CO)(CO)COCC(CC)(CO)CO`, the Potency result in [1], in assay [2], in [3], in [4], in [5] and in [6] was “inactive” each time. Besides, the Potency result in assay [7], in [8], in assay [9] and in [10] was “inactive” each time.
Take `Cc1ccc(-c2cc(C(F)(F)F)nn2-c2ccc(S(N)(=O)=O)cc2)cc1`: the Potency entry is “inactive and 54.3 µM (active)” in [1]; 26.6 µM (active) in assay [7]; 61.1 µM (active) and inactive in [8]. For the same compound, the Potency result in assay [2], in assay [3], in [4], in [5], in assay [6] and in assay [9] was “inactive” in each case. The Potency entry in assay [10] was “inactive”.
In the case of `CCOc1ccc2c(c1)C(C)=CC(C)(C)N2`, the Potency result in assay [1], in assay [2], in assay [3], in assay [5], in [6] and in assay [8] was “inactive” throughout. The Potency result in [9] was “inactive”. In addition, the Potency in [4] was 21.3 µM (active); in [7] it was 61.1 µM (active).
Take `CC(=O)OCCOCCOCCOC(C)=O`: the Potency entry in assay [1], in assay [2], in assay [3], in assay [4], in [5] and in assay [6] was “inactive” in each case. Moreover, the Potency result in assay [7], in assay [8], in [9] and in assay [10] was “inactive” each time.
Turning to `NNCCc1ccccc1`, the Potency result in [1], in assay [3], in [4], in assay [5], in [6] and in assay [7] was “inactive” in each case. For the same compound, the Potency entry in assay [8], in [9] and in [10] was “inactive” each time. For the same compound, in assay [2], the Potency is 10.1 µM (active) and 30.7 µM (active).
With `c1ccc2cc3c(ccc4ccccc43)cc2c1`, the Potency entry in [1], in [3], in [4], in [5], in assay [6] and in assay [8] was “inactive” in each case. For the same compound, the Potency result in [9] and in assay [10] was “inactive” throughout. For the same compound, the Potency was 4.34 µM (active) and 6.86 µM (active) in assay [2]; 6.11 µM (active) in assay [7].
On to `O=C(Oc1ccccc1)c1ccccc1O`, for which the Potency result in [1], in assay [2], in assay [3], in assay [4], in assay [5] and in assay [6] was “inactive” throughout. In addition, the Potency result in assay [7], in assay [8], in [9] and in assay [10] was “inactive” each time.
Turning to `CCN(CC)C(=O)Nc1ccc(OCC(O)CNC(C)(C)C)c(C(C)=O)c1` (stereo unspecified), the Potency entry in assay [1], in assay [2], in assay [3], in assay [4], in assay [5] and in assay [6] was “inactive” each time. The Potency result in assay [7], in assay [8], in [9] and in assay [10] was “inactive” throughout.
For the compound `c1ccc2n[nH]nc2c1`, the Potency entry in assay [1], in assay [2], in assay [3], in assay [4], in assay [5] and in [6] was “inactive” throughout. The Potency entry in assay [7], in [8], in [9] and in assay [10] was “inactive” each time.
As to `CCC(=O)/C=C/C1C(C)=CCCC1(C)C` (stereo unspecified), the Potency entry in assay [1], in assay [2], in [3], in [4], in [5] and in [6] was “inactive” throughout. Besides, the Potency entry in [7], in assay [8], in [9] and in assay [10] was “inactive” throughout.
Take `Cc1cc(C2(c3cc(C)c(O)cc3C)OS(=O)(=O)c3ccccc32)c(C)cc1O`: the Potency in assay [1] was 21.7 µM (active) and 24.3 µM (active); in assay [2], 30.6 µM (active) and inactive; in assay [3], 19.3 µM (active) and 21.7 µM (active). The Potency entry in assay [4], in assay [5], in [6], in assay [7], in assay [8] and in assay [9] was “inactive” throughout.
Regarding `CC1=C(C=O)C(C)(C)CC=C1`, the Potency result in [1], in [2], in [3], in assay [4], in assay [5] and in [8] was “inactive” in each case. Moreover, the Potency result in assay [10] was “inactive”.
For the compound `c1ccc2c(c1)CCCC2C1=NCCN1` (stereo unspecified), the Potency entry in [1], in [2], in assay [3], in assay [4], in assay [5] and in assay [6] was “inactive” in each case. For the same compound, the Potency entry in assay [7], in assay [8] and in [10] was “inactive” each time.
Take `CC(C)(C)NCC(O)c1cc(O)cc(O)c1` (stereo unspecified): the Potency result in [1], in [2], in [3], in assay [4], in assay [6] and in assay [7] was “inactive” each time. The Potency entry in [8] and in assay [10] was “inactive” each time.
Turning to `CCC(C)(Oc1ccc(C2(c3ccc(OC(C)(CC)C(=O)O)cc3)CCCCC2)cc1)C(=O)O` (stereo unspecified), the Potency entry in assay [1], in [2], in [3], in assay [4], in assay [5] and in [6] was “inactive” throughout. Further, the Potency entry in assay [7], in assay [8] and in assay [10] was “inactive” in each case.
For `O=C(O)c1cccc(C(=O)O)c1`, the Potency entry in assay [1], in assay [2], in assay [3], in assay [4], in [5] and in assay [6] was “inactive” throughout. The Potency result in assay [8], in assay [9] and in assay [10] was “inactive” throughout.
In the case of `CC(C)(O)CCC(C)(C)O`, the Potency entry in assay [1], in assay [2], in [3], in assay [4], in [6] and in assay [7] was “inactive” in each case. Also, the Potency result in assay [8], in [9] and in assay [10] was “inactive” in each case.
As for `CC(=O)CC(C)=O`, the Potency result in [1], in [2], in assay [3], in assay [4], in [6] and in assay [7] was “inactive” each time. The Potency entry in [8] and in [10] was “inactive” in each case.
`COc1cc(C(=S)N2CCOCC2)ccc1O`: the Potency entry in assay [1], in assay [2], in [3], in [4], in assay [6] and in assay [7] was “inactive” throughout. Further, the Potency result in assay [8] was “inactive”.
For the compound `O=C(O)c1cn(-c2ccc(F)cc2)c2cc(N3CCNCC3)c(F)cc2c1=O`, the Potency entry in assay [1], in [2], in [3], in [4], in [6] and in assay [7] was “inactive” throughout. The Potency entry in assay [8] and in [10] was “inactive” in each case.

For the origin of these results see PubChem BioAssay (Tox21).
